Assay outcomes deposited in PubChem by Broad Institute.
GSIS activator – GLuc luminescence reporter in INS-1E cells, primary screen for activators of glucose-dependent secretion of insulin | INS-1E GLuc reporter insulin secretion, 2-3 h | activation, % at 16.6 µM | hit rate 0.61% among 370,000 | AID 743287, 2014;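 active = lowest replicate activation of at least 40%, so every replicate reaches that level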
SIRT5 inh – SIRT5 desuccinylase inhibitors, primary screen, biochemical, fluorescence imaging, single point, set 5 | NAD-dependent protein deacylase sirtuin-5, mitochondrial (Homo sapiens), Q9NXA8 | Purified SirT5, succinyl-peptide AMC, trypsin-coupled fluorescence | inhibition, % at 15 µM | hit rate 1.1% among 330,000; in the data active = inhibition above about 15%
Target sequence (Q9NXA8 whole entry, looked up): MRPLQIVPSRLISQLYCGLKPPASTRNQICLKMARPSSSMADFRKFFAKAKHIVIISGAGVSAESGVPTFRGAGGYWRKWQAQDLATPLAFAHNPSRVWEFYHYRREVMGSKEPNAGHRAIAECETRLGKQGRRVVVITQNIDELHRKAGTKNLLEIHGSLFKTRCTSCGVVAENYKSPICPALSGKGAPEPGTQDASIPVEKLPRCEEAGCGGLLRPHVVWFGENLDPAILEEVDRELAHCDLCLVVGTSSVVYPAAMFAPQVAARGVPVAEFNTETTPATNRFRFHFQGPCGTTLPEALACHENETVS
Casp6 inh – human caspase-6 inhibitors, primary screen, biochemical, VEID-R110 fluorescence, single point, set 2. P55212. purified caspase-6, Z-VEID-R110 cleavage fluorescence. hit rate 0.53% among 350,000. inhibition, % at 12.5 µM;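 active = mean inhibition across replicates at least about 35%, with every replicate also reaching that limit, limit read from the data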
FGF22 binding – binders of human FGF22 protein, primary screen, FGF22 synaptogenesis inhibitor project, biophysical, thermal shift, single point; activity (Tm shift, normalised), % at 9.99 µM; recombinant FGF22 thermal shift, SYPRO orange fluorescence; percent of sucrose octasulfate shift, DMSO zero; AID 651658, 2012; hit rate 1.5% among 340,000;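 active = mean Tm shift, scaled 0 neutral to 100 positive control, at about 1.3% or above, every replicate too, limit read from the data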
Target sequence (Q9HCT0 whole entry, looked up): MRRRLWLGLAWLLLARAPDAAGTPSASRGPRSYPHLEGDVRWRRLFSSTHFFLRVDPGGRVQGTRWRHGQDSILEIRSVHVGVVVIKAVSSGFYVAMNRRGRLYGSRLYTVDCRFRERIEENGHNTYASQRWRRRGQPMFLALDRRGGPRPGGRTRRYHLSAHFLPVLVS
ERAP1 HTS inh – human ERAP1 aminopeptidase inhibitors, primary screen, biochemical, single point, plate reader; AID 652197, 2013; Endoplasmic reticulum aminopeptidase 1 (Homo sapiens), Q9NZ08; recombinant ERAP1, Leu-AMC fluorescence, 60 min; inhibition, % at 10.7 µM; hit rate 0.15% among 340,000;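 active = mean replicate inhibition of at least 30%, or all replicates individually reaching that 30% level; inactive = mean below 30% and not every replicate reaching it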
Numbers stand for hits. Compounds with a hit are over-represented: about 3.3% of the library has one in this group of screens.

Results for Clc1ccc(-c2nc3c4ccccc4ccn3c2Cc2cccc(Cl)c2)cc1 ?
SIRT5 inh: inactive; Casp6 inh: inactive; FGF22 binding: inactive; ERAP1 HTS inh: inactive

How did C[C@H]1CN([C@@H](C)CO)C(=O)c2ccccc2-c2ccccc2CO[C@@H]1CN(C)Cc1ccc(Cl)c(Cl)c1 do in these assays?
GSIS activator: 42; SIRT5 inh: 19; Casp6 inh: inactive; FGF22 binding: inactive; ERAP1 HTS inh: inactive

How did Cc1cc(OCCCN2CCC(C(O)(c3ccccc3)c3ccccc3)CC2)ccc1Br do in these assays?
GSIS activator: 476.8; SIRT5 inh: inactive; Casp6 inh: inactive; FGF22 binding: inactive; ERAP1 HTS inh: inactive

Results for CCC(C)NC(=O)CSc1nc2c(sc(=S)n2-c2cc(Cl)ccc2OC)c(=O)[nH]1 (configuration not stated) ?
GSIS activator: inactive; SIRT5 inh: inactive; FGF22 binding: inactive; ERAP1 HTS inh: inactive

How did COc1ccccc1CNS(=O)(=O)c1cccs1 do in these assays?
GSIS activator: inactive; SIRT5 inh: 89; Casp6 inh: inactive; FGF22 binding: inactive; ERAP1 HTS inh: inactive

How did CCC(=O)N1CC2(C1)CN(Cc1ccc(Cl)cc1)[C@@H](CO)c1[nH]c3cc(OC)ccc3c12 do in these assays?
GSIS activator: inactive; SIRT5 inh: inactive; Casp6 inh: inactive; FGF22 binding: inactive; ERAP1 HTS inh: inactive

Results for C[C@H]1CN([C@@H](C)CO)C(=O)c2cccc(NC(=O)CCCCCC(=O)Nc3ccccc3N)c2O[C@@H]1CN(C)Cc1ccc(-c2ccccc2)cc1 ?
GSIS activator: inactive; SIRT5 inh: 17.1; Casp6 inh: inactive; FGF22 binding: inactive; ERAP1 HTS inh: inactive

Results for COc1ccc(NC(=S)N2CCC(C(=O)c3ccc(F)cc3)CC2)c(OC)c1 ?
GSIS activator: inactive; SIRT5 inh: 25; Casp6 inh: inactive; FGF22 binding: inactive; ERAP1 HTS inh: inactive

What do the screens show for `O=C(C1=C[C@H](c2ccccc2)C[C@H](OCc2ccc(CO)cc2)O1)N1CCCC1`?
SIRT5 inh: inactive; Casp6 inh: inactive; FGF22 binding: inactive; ERAP1 HTS inh: inactive

How did CC(C)C(=O)Nc1ccc2c(c1)C(=O)N(C)[C@H]1CC[C@H](CC(=O)N[C@H](C)c3ccccc3)O[C@H]1CO2 do in these assays?
GSIS activator: inactive; FGF22 binding: inactive

Results for COc1ccccc1CN(C)C[C@H]1OCc2ccccc2-c2c(n(C)c3ccccc23)C(=O)N([C@@H](C)CO)C[C@H]1C ?
GSIS activator: inactive; SIRT5 inh: 15; Casp6 inh: inactive; FGF22 binding: inactive; ERAP1 HTS inh: inactive

What do the screens show for `O=C(NC(=S)N1CCCc2ccccc21)c1ccco1`?
GSIS activator: inactive; SIRT5 inh: 22; Casp6 inh: inactive; FGF22 binding: inactive; ERAP1 HTS inh: inactive

What do the screens show for `CN(C)C(=O)[C@H]1[C@H](CO)[C@H]2Cn3c(ccc(-c4cncnc4)c3=O)[C@H]2N1Cc1cc(F)ccc1F`?
GSIS activator: inactive; SIRT5 inh: inactive; Casp6 inh: inactive; FGF22 binding: inactive; ERAP1 HTS inh: inactive

How did COc1cc(CCC(=O)N2CCN(c3ccccc3)CC2)cc(OC)c1OC do in these assays?
GSIS activator: inactive; SIRT5 inh: 29; Casp6 inh: inactive; FGF22 binding: inactive; ERAP1 HTS inh: inactive

Results for Cc1cc(C)nc(-n2ncc3c2CCCC3=O)n1 ?
GSIS activator: inactive; SIRT5 inh: inactive; Casp6 inh: inactive; FGF22 binding: 43; ERAP1 HTS inh: inactive

How did Cc1ccccc1CN1CCN(Cc2ccc3cccc(F)c3n2)CC1CCO (configuration not stated) do in these assays?
GSIS activator: inactive; SIRT5 inh: 36; Casp6 inh: inactive; FGF22 binding: inactive; ERAP1 HTS inh: inactive

Results for COC(=O)C1=C(C)N(Cc2ccc(C(F)(F)F)cc2)C(=NCc2ccc(OC)cc2)NC1c1cccc(Cl)c1 (configuration not stated) ?
Casp6 inh: inactive; FGF22 binding: inactive; ERAP1 HTS inh: inactive

What do the screens show for `CC(=O)NC1C(=O)N(CCN2CCOCC2)c2ccc(Br)cc21` (configuration not stated)?
GSIS activator: inactive; SIRT5 inh: inactive; Casp6 inh: inactive; FGF22 binding: inactive; ERAP1 HTS inh: inactive

What do the screens show for `Cc1cccn2c(=O)c3cc(C(=O)NCC4CCCO4)c(=N)n(Cc4cccnc4)c3nc12` (configuration not stated)?
GSIS activator: inactive; SIRT5 inh: inactive; Casp6 inh: inactive; ERAP1 HTS inh: 105

How did O=C(N/N=C/c1ccncc1)c1ccccc1 do in these assays?
GSIS activator: inactive

How did COc1ccc(/C=C/C(=O)NC(=S)NN2CCCCC2c2cccnc2)cc1OC (configuration not stated) do in these assays?
GSIS activator: 70; SIRT5 inh: inactive; Casp6 inh: inactive; FGF22 binding: inactive; ERAP1 HTS inh: inactive

Results for O=S(=O)(Nc1cccc(S(=O)(=O)N2CCCC2)c1)c1cccs1 ?
Casp6 inh: inactive; FGF22 binding: 43; ERAP1 HTS inh: inactive

Results for CCOC(=O)/C(C#N)=C1\C(=O)N(Cc2ccccc2)c2ccccc21 ?
SIRT5 inh: inactive; Casp6 inh: inactive; FGF22 binding: inactive; ERAP1 HTS inh: inactive

Results for CN(CC(=O)NCCc1ccc(S(N)(=O)=O)cc1)c1ccccc1 ?
GSIS activator: inactive; SIRT5 inh: inactive; Casp6 inh: inactive; FGF22 binding: 43.1; ERAP1 HTS inh: inactive

How did CN(C)c1ccc(/C=C2\SC(=O)N(CC(O)Cn3c4ccccc4c4ccccc43)C2=O)cc1 (configuration not stated) do in these assays?
GSIS activator: inactive

Results for Cc1ccc(S(=O)(=O)NC(=O)Nc2ccc(Cl)cn2)cc1 ?
GSIS activator: inactive; SIRT5 inh: inactive; Casp6 inh: inactive; FGF22 binding: inactive; ERAP1 HTS inh: inactive

How did CO[C@H]1CN(C)C(=O)c2cc(NC(=O)C3CCOCC3)ccc2OC[C@H](C)N(C(=O)c2ccccc2)C[C@H]1C do in these assays?
GSIS activator: inactive

Results for COc1ccc2c(c1)CCC/C2=N/OC(=O)c1ccccc1OC ?
GSIS activator: inactive; SIRT5 inh: inactive; Casp6 inh: inactive; FGF22 binding: 44; ERAP1 HTS inh: inactive

How did C[C@@H]1CN([C@H](C)CO)C(=O)c2c(c3ccccc3n2C)-c2ccccc2CO[C@H]1CN(C)S(=O)(=O)c1ccc(C(F)(F)F)cc1 do in these assays?
GSIS activator: inactive; SIRT5 inh: 25; Casp6 inh: inactive; FGF22 binding: inactive; ERAP1 HTS inh: inactive

Results for O=C(O)/C(=C/c1ccco1)NC(=O)c1ccc(Br)o1 ?
GSIS activator: inactive; SIRT5 inh: inactive; Casp6 inh: inactive; FGF22 binding: inactive; ERAP1 HTS inh: inactive

What do the screens show for `CO[C@H]1CN(C)C(=O)c2cc(NC(=O)C3CC3)ccc2OC[C@H](C)N(C(C)=O)C[C@@H]1C`?
GSIS activator: inactive; SIRT5 inh: inactive; Casp6 inh: inactive; FGF22 binding: inactive; ERAP1 HTS inh: inactive

What do the screens show for `COc1ccc(N2CCN(C(=O)CCc3cc(OC)c(OC)c(OC)c3)CC2)cc1`?
GSIS activator: inactive; SIRT5 inh: inactive; Casp6 inh: inactive; FGF22 binding: inactive; ERAP1 HTS inh: inactive

How did COc1ccc(S(=O)(=O)Nc2ccc3c(c2)C(=O)N([C@@H](C)CO)C[C@@H](C)[C@H](CN(C)S(=O)(=O)c2ccc(Cl)cc2)OCCCC[C@H](C)O3)cc1 do in these assays?
GSIS activator: inactive; SIRT5 inh: inactive; Casp6 inh: inactive; FGF22 binding: inactive; ERAP1 HTS inh: inactive
